About 6,900 (3.6%) of roughly 190,000 compounds were called active. The sample holds actives, similar compounds and a random draw of the others, so the mix is not that of the screen. Rule as the data show it: active = inhibition above about 50%; inactive = the rest.
Each compound was assayed against Huntingtin (Homo sapiens) (UniProt P42858) (assay: mutant huntingtin-calmodulin interaction inhibitors – biochemical, AlphaScreen, primary screen (AID 1671202;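 also: 0% = both proteins with DMSO and 100% = one protein alone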)). Details: AlphaScreen His-mHTT/GST-CaM binding, luminescence; at 15 µM, active compounds read high.
Chain of Huntingtin (Homo sapiens) (P42858 whole entry, looked up, stated change not applied): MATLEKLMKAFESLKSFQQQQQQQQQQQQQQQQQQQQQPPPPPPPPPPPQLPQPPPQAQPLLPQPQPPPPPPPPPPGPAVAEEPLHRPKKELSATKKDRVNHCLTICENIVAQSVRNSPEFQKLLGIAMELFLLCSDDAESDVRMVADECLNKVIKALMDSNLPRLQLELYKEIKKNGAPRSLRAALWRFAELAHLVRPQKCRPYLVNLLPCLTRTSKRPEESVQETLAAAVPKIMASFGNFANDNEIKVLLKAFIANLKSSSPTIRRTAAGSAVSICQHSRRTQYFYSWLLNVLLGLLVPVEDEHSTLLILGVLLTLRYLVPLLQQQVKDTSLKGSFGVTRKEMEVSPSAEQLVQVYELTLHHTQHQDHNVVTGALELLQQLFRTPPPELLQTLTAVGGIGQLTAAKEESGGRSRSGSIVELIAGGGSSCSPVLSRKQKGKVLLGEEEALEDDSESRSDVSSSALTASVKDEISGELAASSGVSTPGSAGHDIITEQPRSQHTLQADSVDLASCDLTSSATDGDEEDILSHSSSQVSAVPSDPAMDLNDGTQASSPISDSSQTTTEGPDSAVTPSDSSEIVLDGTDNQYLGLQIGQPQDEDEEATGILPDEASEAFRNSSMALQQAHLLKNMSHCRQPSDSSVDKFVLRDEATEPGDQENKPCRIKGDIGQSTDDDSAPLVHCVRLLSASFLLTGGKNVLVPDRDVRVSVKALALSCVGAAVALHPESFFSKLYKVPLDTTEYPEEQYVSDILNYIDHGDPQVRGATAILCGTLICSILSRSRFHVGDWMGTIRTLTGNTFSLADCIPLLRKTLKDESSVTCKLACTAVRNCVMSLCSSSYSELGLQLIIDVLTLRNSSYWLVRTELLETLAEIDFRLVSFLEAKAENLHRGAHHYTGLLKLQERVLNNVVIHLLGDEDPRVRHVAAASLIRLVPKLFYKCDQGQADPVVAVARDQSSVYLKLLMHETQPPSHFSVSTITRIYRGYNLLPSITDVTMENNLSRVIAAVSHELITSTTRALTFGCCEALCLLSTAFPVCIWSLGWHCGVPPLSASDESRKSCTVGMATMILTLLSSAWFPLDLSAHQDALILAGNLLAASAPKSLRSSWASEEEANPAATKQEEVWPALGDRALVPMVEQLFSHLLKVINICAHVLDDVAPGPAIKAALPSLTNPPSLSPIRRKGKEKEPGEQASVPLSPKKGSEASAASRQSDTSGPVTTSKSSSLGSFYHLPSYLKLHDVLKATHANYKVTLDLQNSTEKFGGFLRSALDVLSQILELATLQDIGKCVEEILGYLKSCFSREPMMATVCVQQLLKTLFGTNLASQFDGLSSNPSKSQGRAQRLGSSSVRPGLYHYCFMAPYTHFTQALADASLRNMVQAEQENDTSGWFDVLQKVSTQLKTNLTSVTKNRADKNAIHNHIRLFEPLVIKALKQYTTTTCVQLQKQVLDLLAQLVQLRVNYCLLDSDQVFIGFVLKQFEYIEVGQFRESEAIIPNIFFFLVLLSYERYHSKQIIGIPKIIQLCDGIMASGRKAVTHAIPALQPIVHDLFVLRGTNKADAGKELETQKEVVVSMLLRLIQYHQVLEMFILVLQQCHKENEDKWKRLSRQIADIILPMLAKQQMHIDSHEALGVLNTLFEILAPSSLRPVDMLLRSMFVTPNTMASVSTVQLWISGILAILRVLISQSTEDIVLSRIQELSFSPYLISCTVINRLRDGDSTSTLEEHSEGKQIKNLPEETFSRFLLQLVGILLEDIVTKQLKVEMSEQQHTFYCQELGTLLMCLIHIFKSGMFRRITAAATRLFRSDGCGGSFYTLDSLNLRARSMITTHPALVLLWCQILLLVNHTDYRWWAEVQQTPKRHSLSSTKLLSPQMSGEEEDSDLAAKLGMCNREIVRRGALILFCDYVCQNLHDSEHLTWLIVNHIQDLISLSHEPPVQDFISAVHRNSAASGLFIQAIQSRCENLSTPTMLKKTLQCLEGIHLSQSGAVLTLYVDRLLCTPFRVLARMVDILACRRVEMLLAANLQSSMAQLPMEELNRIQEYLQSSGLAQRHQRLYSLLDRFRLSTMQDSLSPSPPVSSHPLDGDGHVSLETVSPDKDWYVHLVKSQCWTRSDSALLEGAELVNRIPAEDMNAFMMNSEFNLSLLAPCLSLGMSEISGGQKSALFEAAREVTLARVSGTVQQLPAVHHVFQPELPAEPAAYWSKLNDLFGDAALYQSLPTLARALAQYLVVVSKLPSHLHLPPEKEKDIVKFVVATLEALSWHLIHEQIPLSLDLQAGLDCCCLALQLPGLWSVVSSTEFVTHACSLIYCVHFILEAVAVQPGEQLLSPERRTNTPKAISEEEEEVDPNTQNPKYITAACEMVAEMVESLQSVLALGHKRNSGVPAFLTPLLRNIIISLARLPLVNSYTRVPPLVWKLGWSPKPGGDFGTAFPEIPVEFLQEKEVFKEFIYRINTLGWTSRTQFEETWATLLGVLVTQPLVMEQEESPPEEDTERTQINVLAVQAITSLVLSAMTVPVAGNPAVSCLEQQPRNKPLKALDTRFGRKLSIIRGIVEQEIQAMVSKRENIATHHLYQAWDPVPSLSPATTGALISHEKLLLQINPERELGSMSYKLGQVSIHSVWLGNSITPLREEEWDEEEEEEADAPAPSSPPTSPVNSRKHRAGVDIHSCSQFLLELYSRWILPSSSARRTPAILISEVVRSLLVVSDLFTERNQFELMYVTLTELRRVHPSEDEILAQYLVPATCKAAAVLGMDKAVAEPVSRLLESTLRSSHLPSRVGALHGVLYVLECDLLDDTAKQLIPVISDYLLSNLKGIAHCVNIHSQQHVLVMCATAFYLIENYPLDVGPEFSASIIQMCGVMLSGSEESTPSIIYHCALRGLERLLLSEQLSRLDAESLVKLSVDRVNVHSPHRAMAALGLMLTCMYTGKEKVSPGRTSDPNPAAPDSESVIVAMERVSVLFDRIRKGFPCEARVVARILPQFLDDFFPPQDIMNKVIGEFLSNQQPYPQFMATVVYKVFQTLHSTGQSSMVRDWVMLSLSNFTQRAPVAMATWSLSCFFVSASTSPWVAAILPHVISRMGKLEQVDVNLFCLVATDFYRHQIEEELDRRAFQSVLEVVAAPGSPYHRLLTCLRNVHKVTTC

SMILES | inhibition
O=C(NC(C(=O)N1CCCCC1)C12CC3CC(CC(C3)C1)C2)c1ccc(F)cc1 (configuration not stated) | 2.5% (inactive)
COC(=O)Oc1c([N+](=O)[O-])cc2oc(=O)sc2c1[N+](=O)[O-] | 53% (active)
CCC(=O)NCc1nc2c(n1CC)CN(S(=O)(=O)Cc1ccc(Cl)cc1)CC2 | 0.5% (inactive)
COc1cc(OC)c(OC)cc1CN1CCN(Cc2ccc3c(c2)OCO3)CC1 | 2.4% (inactive)
O=C(c1ccccn1)N1CCC2(C1)NCc1ccccc1NC2=NCc1ccccc1 (configuration not stated) | 12.6% (inactive)
COc1cccc(-c2nc(C3CCN(S(=O)(=O)c4ccccc4F)CC3)no2)c1 | -3.26% (inactive)
O=C(Nc1c2c(nn1-c1ccc(Cl)cc1)CSC2)c1ccc(F)cc1 | 21% (inactive)
O=C(Nc1ccccc1)Oc1cccc2cccnc12 | 93.6% (active)
Cc1c(NC(=O)c2cccc([N+](=O)[O-])c2C)cccc1-c1nc2ccccc2[nH]1 | 16% (inactive)
O=C(c1ccsc1)N1CCCC2(C1)Nc1ccccc1NC2=NC1CCCC1 (configuration not stated) | 4.96% (inactive)
CSC1=N/C(=C\c2ccc3c(c2)OCO3)C(=O)S1 | -2% (inactive)
O=C(Cc1ccc(F)cc1)NC1CCCC1 | -1.1% (inactive)
COCCCNC(=O)C1CCN(c2nnc(-c3ccccc3)o2)CC1 | 2.64% (inactive)
Clc1cccc(N2CCN(Cc3cccnc3)CC2)c1 | 1% (inactive)
O=C(Nc1ccccc1[N+](=O)[O-])c1c(F)cccc1F | 2.8% (inactive)
CCOc1ccccc1C1CC(c2ccccc2)Nc2nc(N)nn21 (configuration not stated) | 18.6% (inactive)
CCn1c(SCC(=O)Nc2ccc(Br)cc2)nnc1-c1cc(OC)cc(OC)c1 | 4.9% (inactive)
O=C(NCc1ccccc1Cl)c1cnn2c3c(cnc12)CCCCCC3 | -7% (inactive)
O=C(Nc1nnc(SCc2ccc(C(F)(F)F)cc2)s1)c1cccs1 | -13.3% (inactive)
COc1ccc2nc3sc(C(=O)NCc4ccco4)cc3cc2c1 | 61% (active)
COc1ccc([N+](=O)[O-])cc1NC(=O)c1ccc(C)c(Br)c1 | 8.5% (inactive)
O=C(Cc1ccccc1)NC(Nc1ccccc1Cl)C(Cl)(Cl)Cl (configuration not stated) | 20% (inactive)
CCC(C)NC(=O)c1cc2nc(-c3ccc(Cl)cc3)cc(C(F)(F)F)n2n1 (configuration not stated) | -6% (inactive)
CCc1cccc(NC(=O)N2CCc3c(c(-c4nc(C)no4)nn3C)C2)c1 | 53.9% (active)
COc1cc(OC)c2c(c1C(CCN1CCCCC1)c1ccc(N(C)C)cc1)OC(=O)CC2c1ccc(N(C)C)cc1 (configuration not stated) | 76.8% (active)
Cc1ccc(-c2csc(/C(C#N)=C/c3ccc([N+](=O)[O-])cc3)n2)cc1 | 12.1% (inactive)
COc1ccc(CC(=O)Nc2ccccc2F)cc1 | 0.5% (inactive)

From PubChem BioAssay AID1671202 (University of Kansas High Throughput Screening Laboratory, 2021)
